Results as given in the supplement of paper PMC7380943.
Where a name gives a salt, the structure may show the parent alone. ± gives the standard deviation of the averaged measurements.

Legend:
[1] = tested on: CLZ3 (HCA2 human fibroblast dual HR-NHEJ reporter); assay: NHEJ repair efficiency (GFP+ cells) relative to control (log10 fold); higher = more non-homologous end joining; settings: 5 µM; doxycycline 0.5 ug/mL
[2] = tested on: CLZ3 (HCA2 human fibroblast dual HR-NHEJ reporter); assay: HR repair efficiency (tdTomato+ cells) relative to control (log10 fold); higher = more homologous recombination; settings: 5 µM; doxycycline 0.5 ug/mL
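Wherever HR repair efficiency (tdTomato+ cells) relative to control is given: compound given one day before doxycycline, which switches on I-SceI endonuclease expression to create double-strand breaks within the integrated reporter.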
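Wherever NHEJ repair efficiency (GFP+ cells) relative to control is given: compound given one day ahead of doxycycline, which switches on I-SceI endonuclease to cut the chromosomally integrated reporter and create DSBs.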

| Compound | NHEJ repair efficiency (log10) [1] | HR repair efficiency (log10) [2] |
| --- | --- | --- |
| O=C1C=CC[C@@H]2[C@H]3CCCN4CCC[C@@H](CN12)[C@@H]34 [Sophocarpine] | -0.0254 | 0.165 |
| C/C=C/C#CC#C/C=C/c1ccco1 [Atractylodin] | 0.014 | 0.114 |
| COC[C@]12CN(C)[C@@H]3[C@@H]4[C@H](OC)[C@H]1[C@@]3([C@@H](OC)C[C@H]2O)[C@@H]1C[C@@]2(O)[C@H](OC(=O)c3ccccc3)[C@@H]1[C@]4(OC(C)=O)[C@@H](O)[C@@H]2OC [Mesaconitine] | -0.0215 | 0.0192 |
| CC(C)=CCOc1c2occc2cc2ccc(=O)oc12 [Imperatorin] | 0.0993 ± 0.22 | 0.135 ± 0.28 |
| COC[C@@]12CC[C@H](OC)[C@]34C(C([C@H](OC)[C@H]13)[C@]1(OC(C)=O)[C@H]3[C@@H](OC(=O)c5ccccc5)[C@](O)(C[C@H]34)[C@@H](OC)[C@@H]1O)N(C)C2 [Hypaconitine] | 0.0511 | 0.0965 |
| c1c2c(cc3c1OCO3)-c1cc3ccc4c(c3c[n+]1CC2)OCO4 [Coptisine Chloride] | -0.16 | 0.0577 |
| C[C@H]1CCC2N(C1)C[C@H]1C3CC4[C@@H](CC(=O)C5C[C@@H](O)CC[C@@]54C)C3CCC1[C@]2(C)O (some centres not stated) [Peiminine] | -0.0507 | 0.0963 |
| COc1ccc2c(c1OC)CN1CCc3cc4c(cc3C1C2)OCO4 (configuration not stated) [Tetrahydroberberine] | -0.000562 | 0.103 |
| CC(C)(C)[C@]1(O)CC2OC(=O)CC23C(=O)OC2OC(=O)[C@H](O)C231 (some centres not stated) [Bilobalide] | 0.0452 | 0.0541 |
| O=C1C[C@@H]2OCC=C3CN4CC[C@]56c7ccccc7N1[C@H]5[C@H]2[C@H]3C[C@H]46 [Strychnine] | 0.104 | -0.0183 |
| C=C(C)C1CC=C(C=O)CC1 (configuration not stated) [Perillaldehyde] | 0.0128 | -0.104 |
| COC(=O)C1=CCCN(C)C1 [Arecoline] | 0.0763 | 0.183 |
| CN[C@@H](Cc1c[nH]c2ccccc12)C(=O)O [Abrine] | -0.159 | -0.21 |
| CN(C)CCc1ccc(O)cc1 [Hordenine] | -0.0244 | 0.111 |
| COc1cc(C2OCC3C(c4cc(OC)c(O[C@@H]5O[C@H](CO)[C@@H](O)[C@H](O)[C@H]5O)c(OC)c4)OCC23)cc(OC)c1O[C@H]1O[C@@H](CO)[C@H](O)[C@@H](O)[C@@H]1O (some centres not stated) [Eleutheroside E] | 0.119 | -0.0597 |
| CC(C)=CCCC(C)(O)C1CCC2(C)C1C(O)CC1C3(C)CCC(O)C(C)(C)C3C(OC3OC(CO)C(O)C(O)C3O)CC12C (configuration not stated) [R-Ginsenoside Rh1] | -0.0562 | 0.0565 |
| CCN1C[C@@]2(COC)[C@H]3[C@@H](OC)[C@H]4C1[C@]3([C@@H](OC)C[C@H]2OC(C)=O)[C@@H]1C[C@@]2(O)[C@H](OC(=O)c3ccccc3)[C@@H]1[C@]4(OC(C)=O)[C@@H](O)[C@@H]2OC [Acetylaconitine] | -0.0797 | -0.0667 |
| O=c1ccc2cc(O[C@@H]3O[C@H](CO)[C@@H](O)[C@H](O)[C@H]3O)c(O)cc2o1 [Esculin Sesquihydrate] | 0.0261 | 0.046 |
| C=C[C@@H]1C2=CCOC(=O)C2=CO[C@H]1O[C@@H]1O[C@H](CO)[C@@H](O)[C@H](O)[C@H]1O [Gentiopicrin] | -0.0046 | 0.0966 |

| Compound | NHEJ repair efficiency (log10) [1] | HR repair efficiency (log10) [2] |
| --- | --- | --- |
| CCN1CC2(COC)CCC(O)C34C5CC6C(OC)CC(O)(C5C6O)C(C(OC)C23)C14 (configuration not stated) [Bullatine B] | -0.0469 | 0.0659 |
| CC(C)=CCC[C@@](C)(O)[C@H]1CC[C@]2(C)[C@@H]1[C@H](O)C[C@@H]1[C@@]3(C)CC[C@H](O[C@@H]4O[C@H](CO)[C@@H](O)[C@H](O)[C@H]4O)C(C)(C)[C@@H]3CC[C@]12C [R-Ginsenoside Rh2] | -0.0662 | -0.111 |
| CC1(C)[C@H]2O[C@H]2[C@H]2[C@](C)(O)[C@@H]3CCC4[C@H](O)[C@@]3(C[C@@H](O)[C@@]21O)C[C@@]4(C)O [Rhodojaponin Iii] | 0.0171 | 0.0481 |
| O=c1cccc2n1CC1CC2CN2CCCCC12 (configuration not stated) [Thermopsine] | 0.0072 | -0.25 |
| COC[C@@]12CC[C@H](OC)[C@]34C([C@H]([C@H](OC)[C@H]13)[C@]1(O)[C@H]3[C@@H](OC(=O)c5ccccc5)[C@](O)(C[C@H]34)[C@@H](OC)[C@@H]1O)N(C)C2 [Benzoylhypaconine] | -0.013 | 0.00783 |
| CCN1C[C@]2(COC)[C@H](O)C[C@H](OC)[C@]34C1[C@H]([C@H](OC)[C@H]23)[C@]1(O)[C@H]2[C@@H](O)[C@](O)(C[C@H]24)[C@@H](OC)[C@@H]1O [Aconine] | -0.104 | 0.0705 |
| C[C@@H]1CC[C@H]2[C@@H](C)C(=O)O[C@@H]3O[C@@]4(C)CC[C@@H]1[C@]32OO4 [Artemisinin] | 0.1 | 0.328 |
| O=C(O)[C@@H]1[C@H](C(=O)O)[C@H]2CC[C@@H]1O2 [Endothall Disodium Salt] | 0.13 | 0.143 |
| O=c1ccc2cc3ccoc3c(O)c2o1 [Xanthotoxol] | 0.0631 | -0.0752 |
| CN[C@@H](C)[C@H](O)c1ccccc1 [Ephedrine hydrochloride] | 0.0488 | -0.0579 |
| N#C[C@H](O[C@@H]1O[C@H](CO[C@@H]2O[C@H](CO)[C@@H](O)[C@H](O)[C@H]2O)[C@@H](O)[C@H](O)[C@H]1O)c1ccccc1 [Amygdalin] | -0.0091 | 0.107 |
| C=C[C@H]1[C@H](O[C@@H]2O[C@H](CO)[C@@H](O)[C@H](O)[C@H]2O)OC=C2C(=O)OCC[C@H]21 [Sweroside] | 0.0688 | 0.0254 |
| C[C@H]1CC[C@@H]2N(C1)C[C@H]1[C@@H]3C[C@H]4[C@@H](C[C@H](O)[C@H]5C[C@@H](O)CC[C@@]54C)[C@@H]3CC[C@@H]1[C@]2(C)O [Peimine] | -0.07 | -0.0412 |
| O=C1C=CC(=O)c2c(O)cccc21 [Juglone] | 0.0328 | -0.281 |
| Oc1cc(O)cc(/C=C/c2ccc(O)cc2O)c1 [Oxy-Resveratrol] | 0.00144 | -0.164 |
| CC[C@H]1CN2CC[C@]3(C(=O)Nc4ccccc43)[C@@H]2C[C@@H]1/C(=C\OC)C(=O)OC [Rhynchophylline] | -0.15 | -0.0611 |
| CCN1C[C@]2(COC)CC[C@H](O)[C@]34C1[C@H]([C@H](OC)[C@H]23)[C@@]1(O)C[C@H](OC)[C@H]2C[C@@H]4[C@@H]1[C@H]2O [Neoline] | -0.0435 | -0.186 |
| C=C1[C@H]2C[C@@]3([C@@H]1O)[C@@H](CC2=O)[C@]12[C@@H]4C[C@H]3[C@H]1N(CC)C[C@]4(C)CC[C@@H]2O [Songorine] | -0.0383 | 0.115 |
| C=CCSSCC=C [Garlicin] | -0.0895 | -0.0428 |

| Compound | NHEJ repair efficiency (log10) [1] | HR repair efficiency (log10) [2] |
| --- | --- | --- |
| CC(C)c1ccc2c(c1O)CC[C@H]1C3=C(CC[C@]21C)C(=O)OC3 [Triptophenolide] | -0.142 ± 0.096 | -0.108 ± 0.2 |
| N#CCc1ccc2c(c1)OCO2 [Homopiperonylonitrile] | 0.103 | 0.127 |
| C=C[C@H]1CN2CC[C@]3(C(=O)Nc4ccccc43)[C@@H]2C[C@@H]1/C(=C\OC)C(=O)OC [Corynoxeine] | -0.123 | -0.139 |
| CCN1C[C@]2(COC)[C@H](O)C[C@H](OC)[C@]34C1[C@H]([C@H](OC)[C@H]23)[C@@]1(OC(C)=O)C[C@H](OC)[C@@H]2C[C@@H]4[C@@H]1[C@H]2OC(=O)c1ccccc1 [13-Dehydroxyindaconintine] | 0.0298 | -0.0247 |
| N#C/C=C1/C=C[C@@H](O)[C@H](O)[C@H]1O[C@@H]1O[C@H](CO)[C@@H](O)[C@H](O)[C@H]1O [Lithospermoside] | 0.0837 | 0.0424 |
| CC[C@H]1CN2CC[C@@]3(C(=O)Nc4ccccc43)[C@@H]2C[C@@H]1/C(=C\OC)C(=O)OC [Isorhynchophylline] | -0.108 | -0.0739 |
| CCCC[N+]1(C)[C@@H]2C[C@@H](OC(=O)[C@H](CO)c3ccccc3)C[C@H]1[C@@H]1O[C@@H]12 (some centres not stated) [Scopolamine Butylbromide] | -0.172 | 0.0357 |
| COc1cc2c3c(c1OC)-c1ccccc1C[C@H]3N(C)CC2 [Nuciferine] | 0.114 | 0.137 |
| COc1cc2c(cc1OC)[C@@]13CCN4CC5=CCO[C@H]6CC(=O)N2[C@H]1[C@H]6[C@H]5C[C@H]43 [Brucine] | -0.228 | -0.24 |
| CCN1C[C@]2(COC)CC[C@H](OC)[C@]34C1[C@H]([C@H](OC)[C@H]23)[C@@]1(OC(C)=O)C[C@H](OC)[C@@]2(O)C[C@@H]4[C@@H]1[C@H]2OC(=O)c1ccc(OC)cc1 [Crassicauline A] | 0.00451 | 0.0792 |
| C[C@H]1CC[C@H]2[C@H](C)[C@@H]3CC[C@@H]4[C@@H](C[C@H]5[C@H]4C[C@@H](O)[C@H]4C[C@@H](O)CC[C@@]45C)[C@@H]3CN2C1 [Hupehenine] | 0.00613 | -0.0543 |
| O=C1CCC[C@@H]2[C@H]3CCCN4CCC[C@@H](CN12)[C@@H]34 [Matrine] | -0.00125 | -0.0371 |
| CN(C)Cc1c[nH]c2ccccc12 [Gramine] | 0.014 | -0.0905 |
| COc1ccc(Cc2nccc3cc(OC)c(OC)cc23)cc1OC [Papaverine hydrochloride] | -0.296 | -0.22 |
| C/C1=C\C2C(CCC3(CO3)C(O)C3C(O)C(C)CC3(O)C1=O)C2(C)C (configuration not stated) [6,17-Epoxylathyrol] | -0.129 | 0.0115 |
| O=c1cccc2n1C[C@@H]1CNC[C@H]2C1 [Cytisine] | 0.00702 | 0.264 |
| COC1=C[C@@H]2[C@@H]3Cc4ccc(OC)c(O)c4[C@]2(CCN3C)CC1=O [Sinomenine] | 0.154 | 0.274 |
| COc1cc([C@H]2OC[C@H]3[C@H]2CO[C@@H]3c2cc(OC)c(O[C@@H]3O[C@H](CO)[C@@H](O)[C@H](O)[C@H]3O)c(OC)c2)cc(OC)c1O[C@@H]1O[C@H](CO)[C@@H](O)[C@H](O)[C@H]1O [Eleutheroside D] | 0.0455 | -0.0848 |
